For 34 compounds, Potency results are on record in PubChem BioAssay (NCATS).

Molecules are shown by their SMILES. Results filed as inconclusive are left out. Activity calls are given as the source filed them. Calls follow the shape of the full dose curve. Bridge positions count the residues as written; N and C are the ends. Square brackets hold non-standard residues; d marks the D form. Peptide text beside a SMILES is read from it. hArg = N=C(N)NCCCC[C@H](N)C(=O)O; Mpa = O=C(O)CCS

Test [1] in a line: Primary qHTS for inhibitors of SARS-S pseudo-typed particle cell entry (AID 1479145; also: nearly all actives have a fitted effect of over 45% in size). (qHTS replaces the single test concentration by a dilution series.)
Test [2] can be described thus: Primary qHTS for Huh7 cytotoxicity: counterscreen for inhibitors of MERS-S pseudotyped particle cell entry (AID 1479147).
Test [3] is described as follows: Primary qHTS for inhibitors of MERS-S pseudo-typed particle cell entry (AID 1479149). Also: nearly all actives have a fitted effect of over 60% in size.
Test [4] is described as follows: Primary qHTS for Vero E6 cytotoxicity: counterscreen for inhibitors of SARS-S pseudo-typed particle cell entry (AID 1479150).
Potency is read from the fitted curve at half-maximal effect.

With `Cc1cc(C(C)(C)C)c(O)c(C)c1CC1=NCCN1`, the Potency result in test [1], in test [2], in test [3] and in test [4] was “inactive” each time.

With `O=C1C(c2[nH]c3ccccc3c2O)=Nc2ccccc21`, the Potency entry in test [1], in test [2], in test [3] and in test [4] was “inactive” each time.

With `CCOc1cc(N)c(Cl)cc1C(=O)NCC1CN(Cc2ccc(F)cc2)CCO1` (stereo unspecified), the Potency entry in test [1], in test [2], in test [3] and in test [4] was “inactive” each time.

With `C/C=C/c1ccc(OC)cc1`, the Potency result in test [1], in test [2], in test [3] and in test [4] was “inactive” each time.

For `NC(=O)C1(N2CCCCC2)CCN(CCCC(=O)c2ccc(F)cc2)CC1`, the Potency result in test [1], in test [2], in test [3] and in test [4] was “inactive” in each case.

In the case of `CC(C)(C)CC(=O)OCC(=O)[C@@]1(O)CC[C@H]2[C@@H]3CCC4=CC(=O)C=C[C@]4(C)[C@H]3[C@@H](O)C[C@@]21C`, the Potency result in test [1], in test [2], in test [3] and in test [4] was “inactive” each time.

`CC(=O)Oc1c(C)c(C)c2c(c1C)CC[C@@](C)(CCC[C@H](C)CCC[C@H](C)CCCC(C)C)O2`: the Potency result in test [1], in test [2], in test [3] and in test [4] was “inactive” each time.

Turning to `OC1C(O)C(O)C(O)C(O)C1O` (stereo unspecified), the Potency entry in test [1], in test [2], in test [3] and in test [4] was “inactive” throughout.

For `CC1(C)O[C@@H]2C[C@H]3[C@@H]4C[C@H](F)C5=CC(=O)C=C[C@]5(C)[C@H]4[C@@H](O)C[C@]3(C)[C@]2(C(=O)CO)O1`, the Potency entry in test [1], in test [2], in test [3] and in test [4] was “inactive” in each case.

Consider `CC(C)NCC(O)COc1ccc(COCCOC(C)C)cc1` (stereo unspecified), for which the Potency result in test [1], in test [2], in test [3] and in test [4] was “inactive” each time.

Take `CCN(CC)CCNC(C(=O)OCCC(C)C)c1ccccc1` (stereo unspecified): the Potency entry in test [1], in test [2], in test [3] and in test [4] was “inactive” throughout.

With `NC(=O)[C@@H]1CSSCCC(=O)N[C@@H](CCCCN=C(N)N)C(=O)NCC(=O)N[C@@H](CC(=O)O)C(=O)N[C@@H](Cc2c[nH]c3ccccc23)C(=O)N2CCC[C@H]2C(=O)N1` ([Mpa][hArg]GDWPC-NH2; disulfide 1-7), the Potency entry in test [1], in test [2], in test [3] and in test [4] was “inactive” each time.

`N[C@H](Cc1c[nH]c2ccccc12)C(=O)O`: the Potency entry in test [1], in test [2], in test [3] and in test [4] was “inactive” in each case.

In the case of `O=C(O)/C=C/c1ccc(Cn2ccnc2)cc1`, the Potency entry in test [1], in test [2], in test [3] and in test [4] was “inactive” each time.

Consider `CC(C(O)c1ccc(O)cc1)N1CCC(Cc2ccccc2)CC1` (stereo unspecified), for which the Potency result in test [1], in test [2], in test [3] and in test [4] was “inactive” throughout.

Turning to `Oc1ccc(CCNCCCCCCNCCc2ccccc2)cc1O`, the Potency result in test [1], in test [2], in test [3] and in test [4] was “inactive” in each case.

Regarding `C[C@@H]1CCN(C(=O)[C@H](CCCN=C(N)N)NS(=O)(=O)c2cccc3c2NC[C@H](C)C3)[C@@H](C(=O)O)C1`, the Potency entry in test [1], in test [2], in test [3] and in test [4] was “inactive” each time.

For `CC1(C)O[C@@H]2C[C@H]3[C@@H]4C[C@H](F)C5=CC(=O)CC[C@]5(C)[C@H]4[C@@H](O)C[C@]3(C)[C@]2(C(=O)CO)O1`, the Potency entry in test [1], in test [2], in test [3] and in test [4] was “inactive” throughout.

Turning to `C=CCCCCCCCCC(=O)O`, the Potency result in test [1], in test [2], in test [3] and in test [4] was “inactive” throughout.

With `C#C[C@]1(O)CC[C@H]2[C@@H]3[C@H](C)CC4=C(CCC(=O)C4)[C@H]3CC[C@@]21C`, the Potency result in test [1], in test [2], in test [3] and in test [4] was “inactive” throughout.

Consider `CC(=O)Oc1ccc(C(=C2CCCCC2)c2ccc(OC(C)=O)cc2)cc1`, for which the Potency result in test [1], in test [2], in test [3] and in test [4] was “inactive” each time.

`CCCNC(C)(C)COC(=O)c1ccccc1`: the Potency result in test [1], in test [2], in test [3] and in test [4] was “inactive” in each case.

Regarding `COc1cc(OC)cc(OC)c1`, the Potency entry in test [1], in test [2], in test [3] and in test [4] was “inactive” in each case.

Regarding `C[C@]12CC[C@@H]3c4ccc(O)cc4CC[C@H]3[C@@H]1C[C@@H](O)[C@@H]2O`, the Potency entry in test [1], in test [2], in test [3] and in test [4] was “inactive” throughout.

Consider `Cc1cccc(CN2CCN(C(c3ccccc3)c3ccc(Cl)cc3)CC2)c1` (stereo unspecified), for which the Potency result in test [1], in test [2], in test [3] and in test [4] was “inactive” each time.

Consider `Nc1c2c(nc3ccccc13)CCCC2`, for which the Potency entry in test [1], in test [2], in test [3] and in test [4] was “inactive” in each case.

In the case of `NCCc1ccc(O)c(O)c1`, the Potency entry in test [1], in test [2], in test [3] and in test [4] was “inactive” throughout.

On to `CN1C(=O)CC(c2ccccc2)C1=O` (stereo unspecified), for which the Potency result in test [1], in test [2], in test [3] and in test [4] was “inactive” each time.

Consider `CC[N+](CC)(CC)CCOC(=O)C(C1CCCC1)C1CCCC1`, for which the Potency entry in test [1], in test [2], in test [3] and in test [4] was “inactive” in each case.

For the compound `C[N+]1(CC2COC(c3ccccc3)(c3ccccc3)O2)CCCCC1` (stereo unspecified), the Potency result in test [1], in test [2], in test [3] and in test [4] was “inactive” throughout.

`CN(C)C(=S)SC(=S)N(C)C`: the Potency in test [1] is 1.41 µM (active); in test [2], 3.16 µM (active); in test [3] it was 1 µM (active); in test [4], 2.82 µM (active).

In the case of `C[C@]12C=CC(=O)C=C1CC[C@H]1[C@@H]3C[C@@H](O)[C@](O)(C(=O)CO)[C@@]3(C)C[C@H](O)[C@@]12F`, the Potency entry in test [1], in test [2], in test [3] and in test [4] was “inactive” throughout.

With `CCC(=O)O[C@]1(C(=O)CCl)[C@@H](C)C[C@H]2[C@@H]3CCC4=CC(=O)C=C[C@]4(C)[C@@]3(F)[C@@H](O)C[C@@]21C`, the Potency entry in test [1], in test [2], in test [3] and in test [4] was “inactive” in each case.

In the case of `CC[C@H](NC(C)C)[C@H](O)c1ccc(O)c2[nH]c(=O)ccc12`, the Potency entry in test [1], in test [2], in test [3] and in test [4] was “inactive” in each case.
